Hits are enriched below; roughly 4% of the tested compounds scored in any of these assays.
RecA splice inh – blocks M. tuberculosis RecA intein splicing. inhibition, % (test concentration not listed). AID 2221. 290,000 compounds, 0.75% hits. cell-free RecA intein splicing, fluorescence. P9WHJ3; in the data active = inhibition above about 30%; inconclusive = no clear call, values can overlap the other calls;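 note: 0% = vehicle wells and 100% = reference inhibitor control wells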
Target sequence (P9WHJ3 whole entry, looked up, canonical isoform): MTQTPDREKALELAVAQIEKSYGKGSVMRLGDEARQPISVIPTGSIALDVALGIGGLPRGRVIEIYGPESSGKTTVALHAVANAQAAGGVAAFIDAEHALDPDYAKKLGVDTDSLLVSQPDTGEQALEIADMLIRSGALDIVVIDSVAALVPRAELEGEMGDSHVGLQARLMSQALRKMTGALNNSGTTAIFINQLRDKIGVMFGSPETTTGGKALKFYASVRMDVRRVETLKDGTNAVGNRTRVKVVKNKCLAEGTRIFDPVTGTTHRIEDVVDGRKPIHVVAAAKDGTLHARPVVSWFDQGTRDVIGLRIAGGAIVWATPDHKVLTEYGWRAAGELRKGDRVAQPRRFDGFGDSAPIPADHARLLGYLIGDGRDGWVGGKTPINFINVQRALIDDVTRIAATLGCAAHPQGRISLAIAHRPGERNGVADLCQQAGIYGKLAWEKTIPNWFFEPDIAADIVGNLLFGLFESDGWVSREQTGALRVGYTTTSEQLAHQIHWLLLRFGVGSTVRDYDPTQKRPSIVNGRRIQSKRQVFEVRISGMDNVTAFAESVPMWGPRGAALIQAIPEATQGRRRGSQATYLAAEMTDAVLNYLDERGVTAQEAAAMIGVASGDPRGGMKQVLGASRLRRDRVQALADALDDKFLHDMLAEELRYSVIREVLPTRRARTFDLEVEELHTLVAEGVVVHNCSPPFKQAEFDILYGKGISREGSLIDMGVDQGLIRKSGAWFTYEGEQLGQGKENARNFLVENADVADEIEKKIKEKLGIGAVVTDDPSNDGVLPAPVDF
UGM FP inh – inhibitors of M. tuberculosis UDP-galactopyranose mutase; purified UGM, fluorescence polarization probe displacement; inhibition, % at 10 µM; 320,000 compounds, 0.06% hits; AID 504406; in the data active = inhibition above about 10%, passing the limit was not always enough; inconclusive = no clear call, values can overlap the other calls
Mtb FBA inh – inhibits M. tuberculosis FBA enzyme; 360,000 compounds, 2.3% hits; purified M. tuberculosis FBA, fluorescence read-out; inhibition, % at 1 µM; P9WQA3; in the data active = inhibition above about 27%;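 note: 0% = vehicle and 100% = reference inhibitor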
Rv3671c inh – inhibits the M. tuberculosis serine protease Rv3671c. P9WHR9. inhibition, % at 5.96 µM. 320,000 compounds, 0.048% hits; in the data active = inhibition above about 38%;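 note: extracellular domain of Rv3671c used as enzyme; 0% = enzyme with DMSO and 100% = no enzyme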
GDH-TPI counter – GDH-TPI coupled enzyme inhibition counter-screen; GDH-TPI coupled enzyme counterscreen, NADH absorbance; inhibition, % at 4.8 µM; 360,000 compounds, 1.2% hits; AID 588335; in the data active = inhibition above about 30%;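 note: 0% = DMSO wells and 100% = wells lacking the enzyme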
Mtb bLac sens – beta-lactam sensitization of Mtb H37Rv | M. tuberculosis H37Rv growth with meropenem, percent inhibition | inhibition, % at 25 µM | 330,000 compounds, 0.27% hits | AID 434955; call rule not given here;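 note: growth measured after seven days incubation then overnight dye step; 0% = bacteria only wells and 100% = bacteria with antibiotic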
* hit, by the source's call; u = inconclusive; x = not tested or not shown; + = active, no number.

SMILES	RecA splice inh	UGM FP inh	Mtb FBA inh	Rv3671c inh	GDH-TPI counter	Mtb bLac sens
COc1ccc(C(=O)NCCc2ccc(F)cc2)cc1OC	-2	0	-1	-2	-2	-7
O=C1/C(=C/c2ccccc2)Oc2cc(OC(=O)N3CCOCC3)ccc21	-1	1	2	-1	31	3
Clc1ccccc1NN=Cc1ccccn1	x	x	-1	x	47*	x
CCC/C(O)=N\S(=O)(=O)c1ccc(N=NN(C)C)cc1	0	-1	-5	0	23	-10
O=C(CN1CCN(Cc2ccc3c(c2)OCO3)CC1)Nc1ccc(N2CCOCC2)cc1	-1	1	0	-1	-3	0
CCCN(CCC)C1=CC(=[N+]2CCCC2)CC(C)(C)C1	2	-1	-3	2	46*	-5
COc1cc2ccc(=O)oc2c(O)c1O	x	x	5	x	13	x
CCc1cc(C(=O)O)c(NC(=O)/C=C/c2ccc(OC)c(OC)c2)s1	-1	6	-4	8	18	81
Cc1cc(N2CCC(C)CC2)nc(-c2ccccc2O)n1	4	-1	7	2	38*	-1
CCOC(=O)c1cc(C)sc1NC(=O)CSC1=NCCS1	32*	-1	3	-7	9	-7
CC(=O)Nc1ccc(S(=O)(=O)N2CCN(Cc3cccnc3)CC2)cc1	1	2	0	5	7	2
O=C1C2C3C=CC(C4CC34)C2C(=O)N1/N=C/c1ccc(-c2ccc(Cl)cc2[N+](=O)[O-])o1 (centres undefined)	6	-2	-1	2	37*	-4
CC(=O)N1N=C(c2ccc(C)cc2)CC1c1ccco1 (centres undefined)	-2	0	4	-8	5	3
CCCc1nc(SCC(=O)N2CCc3ccccc3C2)c2ccccc2n1	32*	-1	5	-15	7	4
COc1cc(C(=O)NC(=S)NNC(=O)c2ccc3c(c2)OCO3)cc(OC)c1OC	1	-1	0	-1	32*	12
CCc1cccc(CC)c1-n1c(SCc2cc(=O)n3ccsc3n2)nnc1-c1cccnc1	0	-3	3	1	18	1
C=CCN1C(=O)C(CC(=O)O)SC1=Nc1ccc(N=Nc2ccccc2)cc1 (centres undefined)	5	-1	-1	10	63*	6
O=C(CN1C(=O)S/C(=C/c2cccs2)C1=O)N1CCCC1	x	1	-1	-10	21	3
Cc1ccc(S(=O)(=O)/N=C2\C=C(Nc3ccc(O)cc3)C(=O)c3ccccc32)cc1	x	3	-4	-156	5	17
C=C(CC[C@@H](O)C(C)(C)O)[C@H]1CC[C@]2(C)[C@@H]1CCC1[C@@]3(C)CCC(=O)C(C)(C)C3CC[C@]12C (some centres undefined)	x	7	0	-6	-8	6
c1ccc(C2Nc3ccccc3-c3nc4ccccc4n32)cc1 (centres undefined)	-2	1	139*	4	18	1
NC(=O)CN1N=C(c2cc(Cl)sc2Cl)CSC1=O	8	1	-2	-3	12	-2
Cc1c(Cl)c([N+](=O)[O-])nn1Cc1ccc(C(=O)N/N=C\c2ccccn2)o1	x	2	2	-5	15	-1
CN1C(=O)C2(Nc3ccccc3-c3nc4ccccc4n32)c2ccccc21 (centres undefined)	3	-1	2	1	12	29
CC12CCC(C(=O)N(CSC(=S)N/N=C\c3ccccc3)C1=O)C2(C)C (centres undefined)	-3	-1	5	7	42*	0
SMILES	RecA splice inh	UGM FP inh	Mtb FBA inh	Rv3671c inh	GDH-TPI counter	Mtb bLac sens
COc1ccc2[nH]c(C(=O)O)c(CCN3C(=O)c4ccc(C(=O)O)cc4C3=O)c2c1	-3	0	3	-9	-4	-2
CC1CC(=Cc2ccc(N)cc2)C(=O)O1 (centres undefined)	x	x	-1	x	35*	x
Cc1ccc(-n2c(C)cc(C=C3C(=O)N(C)C(=O)N(C)C3=O)c2C)cc1	x	x	112*	x	12	x
COc1ccc(C(=O)c2ccccc2)cc1CN1CCOCC1	x	x	6	x	4	x
O=C(c1ccco1)N1CCN(Cc2cc(=O)oc3cc(O)ccc23)CC1	x	-2	+	4	26	-4
CC(C)NC(=O)COC(=O)c1ccc(Cl)c(S(N)(=O)=O)c1	-1	-1	1	-10	4	-12
O=C(COc1ccc2ccc(=O)oc2c1)NC1CCS(=O)(=O)C1 (centres undefined)	x	1	21	4	19	-6
CCOC(=O)C(=CNc1cc(C)ccc1C)C(=O)OCC	7	0	-2	-1	34*	24
Cc1ccc(NC(=O)c2cc(NC(=O)C3CC=CCC3C(=O)O)ccc2N2CCOCC2)cc1Cl (centres undefined)	-1	0	1	-1	0	5
Cc1c(NC(=O)CN2CCN(c3ccc(F)cc3)CC2)c(=O)n(-c2ccccc2)n1C	-2	-2	4	-4	4	-8
CC(=O)c1ccc(N2CCN(S(=O)(=O)c3c(C)[nH]c(C)c3C(=O)N3CCCCC3)CC2)cc1	-3	3	1	1	34*	4
COc1ccc(/C=C/C(=O)c2ccc(OC)cc2OC)cc1	4	0	5	1	38*	68
Nc1c(S(=O)(=O)c2cccs2)c2nc3ccccc3nc2n1/N=C/c1cccc(O)c1	-3	-2	19	-141	45*	-4
CCOCCCn1c(=NC(=O)c2ccco2)c(C(=O)OCC)cc2c(=O)n3cccc(C)c3nc21	-177	2	+	1	17	0
COc1ccc(OC)c(CN2CCCC(C(=O)c3ccccc3SC)C2)c1 (centres undefined)	1	2	3	1	12	-4
CCOC(=O)c1c(N)n(C2CC(C)(C)NC(C)(C)C2)c2nc3ccccc3nc12	-206	-2	154*	4	23	4
COc1cc2nc(N(C)C)nc(N)c2cc1OC	0	1	80*	-5	10	-1
COc1ccc(Cn2c(=O)[nH]c3cc(C(=O)NC4CCCC4)ccc3c2=O)cc1	x	-1	5	9	9	-4
Cc1c(Cc2ccccc2)c(=O)n2c([nH]c3ccccc32)c1C#N	0	-3	133*	6	3	99
CN(C)/C=C/c1onc(-c2c(Cl)cccc2Cl)c1C#N	2	1	-1	-21	31*	-1
COc1ccc(-c2ccc(C(=O)NCC3CCOCC3)c3occc23)c(C)c1	x	x	132*	x	-4	x
CCOC(=O)c1c(NC(=O)c2ccc(N3C(=O)[C@@H]4[C@H](C3=O)[C@H]3C=C[C@@H]4C3)cc2)sc2c1CC(C)CC2 (some centres undefined)	-6	0	137*	12	1	7
CC(=O)Nc1sc(N/N=C\c2ccc(O)cc2)nc1-c1cccs1	2	-1	-1	0	44*	65
Nc1cnn(C2OC(CO)C(O)C2O)c(=O)n1 (centres undefined)	0	-3	3	-1	4	-6
CCCCOc1ccc(C(=O)N/C(=C/C=C/c2ccccc2)C(=O)O)cc1	-61	5	-1	-7	22	5
CC1=NN(c2ccccc2)C(=O)/C1=C/N(C)C	1	0	-2	-14	14	1
Cc1cccc(C2=NN(c3ccc(Br)cc3)[C@@H](C(=O)N3CCOC3=O)[C@@H]2c2ccc(Cl)cc2)c1	x	x	70*	x	1	x

Screens as filed in PubChem BioAssay.
